{"source": "ChEMBL document CHEMBL3988442", "about": "“University of Dundee, Small-Polar-MMV Screening Library” (2021)", "tested_on": "Leishmania donovani", "test": "Leishmania intramacrophage assay", "assay_type": "functional, organism-based", "design": "scale not given: in the data most compounds retested in dose-response had high values", "note": "About 1,000 (1.4%) of roughly 69,000 compounds showed an effect of 50% or more. The list comes from a sample in which strong results are over-represented; it also holds similar structures and randomly drawn compounds."}
{"smiles": "CC(C)CCN(C)Cc1ccccc1-c1nc(C(C)C)cc(=O)[nH]1", "values": [{"measurement": "Percent Effect", "setting": "30.3 µM, […]", "value": 41.3, "unit": "%"}]}
{"smiles": "CNc1cc2c(nn1)CCN(C(=O)c1coc(Br)c1)C2", "values": [{"measurement": "Percent Effect", "setting": "30 µM", "value": -2.691, "unit": "%"}]}
{"smiles": "COCCC1(CO)CCCN(Cc2cc(C(F)(F)F)ccc2F)C1", "note": "(stereo not drawn)", "values": [{"measurement": "Percent Effect", "setting": "30.3 µM, […]", "value": 0.4261, "unit": "%"}]}
{"smiles": "O=C(Nc1cccc(CN2CCC(CO)CC2)c1)c1cc(Cl)c[nH]1", "values": [{"measurement": "Percent Effect", "setting": "30.3 µM, […]", "value": 28.48, "unit": "%"}]}
{"smiles": "COCCNC(=O)Cn1cc2c(n1)c(C)nn2C", "values": [{"measurement": "Percent Effect", "setting": "30.3 µM, […]", "value": -28.68, "unit": "%"}]}
{"smiles": "O=C(NCCSC1CCCC1)c1cc(C2CC2)on1", "values": [{"measurement": "Percent Effect", "setting": "30.3 µM, […]", "value": -5.763, "unit": "%"}]}
{"smiles": "Cc1ccc2nc(C)cc(C(=O)NCc3csc(N(C)C)n3)c2c1", "values": [{"measurement": "Percent Effect", "setting": "30.3 µM, […]", "value": 25.38, "unit": "%"}]}
{"smiles": "COCCN(C)CC1CCCN1S(=O)(=O)Cc1ccccc1F", "note": "(stereo not drawn)", "values": [{"measurement": "Percent Effect", "setting": "30.3 µM, […]", "value": -13.31, "unit": "%"}]}
{"smiles": "O=C(CCO)N1CCOC2(CCCN(C(=O)c3ccco3)C2)C1", "note": "(stereo not drawn)", "values": [{"measurement": "Percent Effect", "setting": "30 µM, 30.03 µM", "value": -4.275, "unit": "%"}]}
{"smiles": "CC(=O)N1CCCC2(C1)CN(c1nncs1)CCO2.O=C(O)C(F)(F)F", "note": "(stereo not drawn)", "values": [{"measurement": "Percent Effect", "setting": "30.3 µM, […]", "value": 42.05, "unit": "%"}]}
{"smiles": "O=C(c1ccco1)N1CCCC2(C1)CN(c1nncs1)CCO2", "note": "(stereo not drawn)", "values": [{"measurement": "Percent Effect", "setting": "30.3 µM, […]", "value": 54.73, "unit": "%"}]}
{"smiles": "CO[C@@H]1CCN(S(=O)(=O)c2cccs2)[C@H]1Cc1cccnc1.O=C(O)C(F)(F)F", "values": [{"measurement": "Percent Effect", "setting": "30.3 µM, […]", "value": 35.84, "unit": "%"}]}
{"smiles": "Cc1cccc(C)c1OCC(=O)NS(=O)(=O)c1c(C)noc1C", "values": [{"measurement": "Percent Effect", "setting": "30 µM", "value": 12.57, "unit": "%"}]}
{"smiles": "CC(C)S(=O)(=O)N1CCC(c2[nH]ncc2S(C)(=O)=O)C1", "note": "(stereo not drawn)", "values": [{"measurement": "Percent Effect", "setting": "30.3 µM, […]", "value": -8.157, "unit": "%"}]}
{"smiles": "COc1ccc(-c2cc(CN)ccc2F)c(OC)c1OC", "values": [{"measurement": "Percent Effect", "setting": "30.3 µM, […]", "value": -7.273, "unit": "%"}]}
{"smiles": "COc1ccc(-c2ccccc2CCN)c(OC)c1OC", "values": [{"measurement": "Percent Effect", "setting": "30.3 µM, […]", "value": 95.35, "unit": "%"}]}
{"smiles": "COc1ccc(-c2ccccc2CN)c(OC)c1", "values": [{"measurement": "Percent Effect", "setting": "30.3 µM, […]", "value": 18.4, "unit": "%"}]}
{"smiles": "CC(C)N1CC[C@@H]2[C@H](COCC3CC3)CN(C)C(=O)[C@@H]2CC1.O=C(O)C(F)(F)F", "values": [{"measurement": "Percent Effect", "setting": "30.3 µM, […]", "value": 9.802, "unit": "%"}]}
{"smiles": "CS(=O)(=O)c1ccc(NC(=O)NCCC2=CCCCC2)cc1", "values": [{"measurement": "Percent Effect", "setting": "30.3 µM, […]", "value": 16.41, "unit": "%"}]}
{"smiles": "COc1ccc(CNC(Cn2cncn2)c2ccccc2)cc1C", "note": "(stereo not drawn)", "values": [{"measurement": "Percent Effect", "setting": "30.3 µM, […]", "value": 17.02, "unit": "%"}]}
{"smiles": "Cn1cc(C(NCc2ccc(F)cc2)c2cccc(F)c2)cn1", "note": "(stereo not drawn)", "values": [{"measurement": "Percent Effect", "setting": "30.3 µM, […]", "value": 7.526, "unit": "%"}]}
{"smiles": "Cl.O=C(NCc1ccc(F)cc1)N1CCN(CC(O)C2CC2)CC1", "note": "(stereo not drawn)", "values": [{"measurement": "Percent Effect", "setting": "30.3 µM, […]", "value": 10.63, "unit": "%"}]}
{"smiles": "Cc1ccc(CNC(c2ccccc2)c2nccn2C)cc1C", "note": "(stereo not drawn)", "values": [{"measurement": "Percent Effect", "setting": "30 µM, 30.03 µM", "value": 38.71, "unit": "%"}]}
{"smiles": "Cc1ccc(CNC(c2ccccc2)c2nccn2C)cc1.Cl", "note": "(stereo not drawn)", "values": [{"measurement": "Percent Effect", "setting": "30 µM", "value": -15.51, "unit": "%"}]}
{"smiles": "Cc1ccc(CNC(=O)CN2CCN(CC(O)C3CC3)CC2)cc1.Cl.Cl", "note": "(stereo not drawn)", "values": [{"measurement": "Percent Effect", "setting": "30 µM, 30.03 µM", "value": 31.99, "unit": "%"}]}
{"smiles": "O=C(NC(CN1CCCC1)c1ccccc1)c1c(O)cc(F)cc1F", "note": "(stereo not drawn)", "values": [{"measurement": "Percent Effect", "setting": "30.3 µM, […]", "value": 5.752, "unit": "%"}]}
{"smiles": "CNS(=O)(=O)c1cccc(C(C)NCc2ccc(F)c(F)c2)c1", "note": "(stereo not drawn)", "values": [{"measurement": "Percent Effect", "setting": "30.3 µM, […]", "value": 11.11, "unit": "%"}]}
{"smiles": "Cc1ccc(CNC(CN2CCN(C)CC2)c2ccccc2)cc1", "note": "(stereo not drawn)", "values": [{"measurement": "Percent Effect", "setting": "30 µM, 30.03 µM", "value": 94.58, "unit": "%"}]}
